# In PubChem BioAssay AID1159580 (chemical genetic matrix, 2015):
# Where “and” joins values, the source holds several entries; their conditions need not be identical. Equal values may be shown once. Out of some 5,500 compounds screened, about 2,000 (36%) were called active. Inconclusive results (about 18%) are left out. The list shows a part of the results. A number with no mark means an inactive call. No stated cut-off is given here; in the data, active means normalized growth mostly below about 0.91 (no sharp cut-off); inconclusive means no clear call, values can overlap the other calls; inactive means mostly above about 0.92.
# Assay: chemical genetic growth profiling, strain panel (AID 1159580);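 further: tested at 20 µM; growth read once vehicle control cultures reached saturation at 30 °C; 1 = growth at the plate median or of vehicle wells; lower values mean less growth of the strain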
# Conditions: S. cerevisiae deletion strains, growth OD
structure (smiles),measurement,setting,value
C=C1c2c(Cl)ccc(O)c2C(O)=C2C(=O)[C@]3(O)C(O)=C(C(N)=O)C(=O)[C@@H](N(C)C)[C@@H]3[C@@H](O)[C@H]12,normalized growth,"locus YAL013W, strain DEP1, active compounds read low",0.972
same,normalized growth,"locus YAL021C, strain ccr4, active compounds read low",0.964
same,normalized growth,"locus YAL026C, strain drs2, active compounds read low",0.934
same,normalized growth,"locus YAL030W, strain snc1, active compounds read low",0.981
same,normalized growth,"locus YBL061C, strain skt5, active compounds read low",0.976
same,normalized growth,"locus YBR009C, strain hhf1, active compounds read low",0.958
same,normalized growth,"locus YBR021W, strain FUR4, active compounds read low",0.914
same,normalized growth,"locus YBR023C, strain chs3, active compounds read low",0.966
same,normalized growth,"locus YBR171W, strain sec66, active compounds read low",0.999
same,normalized growth,"locus YBR229C, strain ROT2, active compounds read low",0.977
same,normalized growth,"locus YBR231C, strain swc5, active compounds read low",0.978
same,normalized growth,"locus YBR279W, strain paf1, active compounds read low",0.956
same,normalized growth,"locus YCL011C, strain gbp2, active compounds read low",0.935
same,normalized growth,"locus YCL016C, strain dcc1, active compounds read low",0.936
same,normalized growth,"locus YCL029C, strain bik1, active compounds read low",0.948
same,normalized growth,"locus YCL061C, strain MRC1, active compounds read low",0.954
same,normalized growth,"locus YCL069W, strain vba3, active compounds read low",0.977
same,normalized growth,"locus YCR088W, strain abp1, active compounds read low",0.981
same,normalized growth,"locus YDL005C, strain med2, active compounds read low",0.99
same,normalized growth,"locus YDL035C, strain GPR1, active compounds read low",0.954
same,normalized growth,"locus YDL040C, strain nat1, active compounds read low",0.993
same,normalized growth,"locus YDL074C, strain BRE1, active compounds read low",0.946
same,normalized growth,"locus YDL101C, strain DUN1, active compounds read low",0.965
same,normalized growth,"locus YDL134C, strain PPH21, active compounds read low",0.909
same,normalized growth,"locus YDL185W, strain tfp1, active compounds read low",0.961
same,normalized growth,"locus YDL192W, strain arf1, active compounds read low",0.95
same,normalized growth,"locus YDR001C, strain nth1, active compounds read low",0.973
same,normalized growth,"locus YDR069C, strain doa4, active compounds read low",0.965
same,normalized growth,"locus YDR101C, strain arx1, active compounds read low",0.961
same,normalized growth,"locus YDR137W, strain rgp1, active compounds read low",0.977
same,normalized growth,"locus YDR150W, strain NUM1, active compounds read low",0.98
same,normalized growth,"locus YDR159W, strain sac3, active compounds read low",0.966
same,normalized growth,"locus YDR162C, strain NBP2, active compounds read low",0.945
same,normalized growth,"locus YDR195W, strain ref2",1.01
same,normalized growth,"locus YDR297W, strain sur2, active compounds read low",0.981
same,normalized growth,"locus YDR318W, strain mcm21, active compounds read low",0.947
same,normalized growth,"locus YDR334W, strain swr1, active compounds read low",0.949
same,normalized growth,"locus YDR335W, strain msn5, active compounds read low",0.967
same,normalized growth,"locus YDR388W, active compounds read low",0.986
same,normalized growth,"locus YDR392W, strain spt3, active compounds read low",0.849
same,normalized growth,"locus YDR502C, strain sam2, active compounds read low",0.98
same,normalized growth,"locus YEL003W, strain gim4, active compounds read low",0.967
same,normalized growth,"locus YEL037C, strain rad23, active compounds read low",0.962
same,normalized growth,"locus YEL061C, strain CIN8 (second series), active compounds read low",0.974
same,normalized growth,"locus YEL061C, strain CIN8, active compounds read low",0.976
same,normalized growth,"locus YER015W, strain faa2, active compounds read low",0.912 (active)
same,normalized growth,"locus YER016W, strain bim1, active compounds read low",0.964
same,normalized growth,"locus YER110C, active compounds read low",0.989
same,normalized growth,"locus YER111C, strain swi4, active compounds read low",0.949
same,normalized growth,"locus YER155C, strain BEM2 (second series), active compounds read low",0.947
same,normalized growth,"locus YER155C, strain BEM2, active compounds read low",0.992
same,normalized growth,"locus YER167W, strain BCK2, active compounds read low",0.962
same,normalized growth,"locus YFR010W, strain ubp6, active compounds read low",0.958
same,normalized growth,"locus YGL078C, strain dbp3, active compounds read low",0.964
same,normalized growth,"locus YGL086W, strain mad1, active compounds read low",0.964
same,normalized growth,"locus YGL167C, strain pmr1, active compounds read low",0.971
same,normalized growth,"locus YGL173C, strain kem1, active compounds read low",0.983
same,normalized growth,"locus YGL227W, strain vid30, active compounds read low",0.997
same,normalized growth,"locus YGL240W, strain doc1, active compounds read low",1.01
same,normalized growth,"locus YGL248W, strain PDE1, active compounds read low",0.916
same,normalized growth,"locus YGL253W, strain hxk2, active compounds read low",0.968
same,normalized growth,"locus YGR078C, strain PAC10, active compounds read low",0.882
same,normalized growth,"locus YGR135W, strain pre9, active compounds read low",0.94
same,normalized growth,"locus YGR229C, strain SMI1, active compounds read low",0.957
same,normalized growth,"locus YGR252W, strain gcn5, active compounds read low",0.967
same,normalized growth,"locus YHR013C, strain ard1, active compounds read low",0.975
same,normalized growth,"locus YHR027C, strain rpn1, active compounds read low",0.962
same,normalized growth,"locus YHR030C, strain SLT2, active compounds read low",0.969 and 0.993
same,normalized growth,"locus YHR079C, strain IRE1 (second series), active compounds read low",0.961
same,normalized growth,"locus YHR079C, strain IRE1, active compounds read low",0.985
same,normalized growth,"locus YHR094C, strain hxt1, active compounds read low",0.974
same,normalized growth,"locus YHR129C, strain ARP1, active compounds read low",0.958
same,normalized growth,"locus YHR142W, strain chs7, active compounds read low",0.981
same,normalized growth,"locus YHR200W, strain rpn10, active compounds read low",0.952
same,normalized growth,"locus YIL066C, strain RNR3, active compounds read low",0.915
same,normalized growth,"locus YIL073C, strain SPO22, active compounds read low",0.952
same,normalized growth,"locus YIL125W, strain kgd1, active compounds read low",0.98
same,normalized growth,"locus YIR030C, strain dcg1, active compounds read low",0.98
same,normalized growth,"locus YJL092W, strain hpr5, active compounds read low",0.966
same,normalized growth,"locus YJL095W, strain BCK1 (second series), active compounds read low",0.976
same,normalized growth,"locus YJL095W, strain BCK1, active compounds read low",0.898 and 0.992
same,normalized growth,"locus YJL115W, strain asf1, active compounds read low",0.979
same,normalized growth,"locus YJL129C, strain trk1, active compounds read low",1.01
same,normalized growth,"locus YJL134W, strain LCB3, active compounds read low",0.98
same,normalized growth,"locus YJL154C, strain vps35, active compounds read low",0.985
same,normalized growth,"locus YJL164C, strain tpk1, active compounds read low",0.928
same,normalized growth,"locus YJL166W, strain qcr8, active compounds read low",0.976
same,normalized growth,"locus YJL168C, strain set2, active compounds read low",0.974
same,normalized growth,"locus YJL187C, strain SWE1 (second series), active compounds read low",0.885
same,normalized growth,"locus YJR043C, strain POL32, active compounds read low",0.879
same,normalized growth,"locus YJR066W, strain TOR1, active compounds read low",0.951
